{"source": "ChEMBL document CHEMBL4513216", "about": "“Probing the Open Global Health Chemical Diversity Library for Multistage-Active Starting Points for Next-Generation Antimalarials” (ACS Infect Dis, 2020)", "note": "Screen size: about 69,000 compounds; about 8,600 (12%) showed an effect of 50% or more. What follows is part of a selection rich in strong results, with near analogues and random picks from the rest.", "data": [{"tested_on": "Plasmodium berghei", "assay": "Screen against P. berghei liver stage (PbLuc), transformed with Luciferase, at 10uM", "type": "functional, HepG2", "details": "tested at 10 uM", "units": {"INHIBITION": "%"}, "values": [{"smiles": "CN(Cc1nnc(C2CC2)n1C)C1CCN(CCc2ccncc2)C1", "note": "(configuration not stated)", "INHIBITION": -11.2}, {"smiles": "CCN(CC)C(=O)Nc1cccc(Oc2ccccn2)c1", "INHIBITION": 20}, {"smiles": "COCCN1CCc2ncnc(-c3ccccc3)c2CC1", "INHIBITION": 8.66}, {"smiles": "O=C(c1ccncc1)N1CCC2(COc3ncccc3S(=O)(=O)N2)C1", "note": "(configuration not stated)", "INHIBITION": 25.1}, {"smiles": "O=C(Nc1ccnc2ccnn12)c1ccc(N2CCC(O)CC2)cc1", "INHIBITION": 38.1}, {"smiles": "CC1CCN(C(=O)c2cn(-c3ccc(C(F)(F)F)cn3)nn2)CC1", "INHIBITION": 2.55}, {"smiles": "O=C(CCC1CCCO1)NCc1ccccc1Cn1cncn1", "note": "(configuration not stated)", "INHIBITION": 34.7}, {"smiles": "COc1cc(C(=O)N2CCC3(CC2)Nc2ccccc2NC3=O)ccn1", "INHIBITION": 52.1}, {"smiles": "O=C(Cc1c(F)cccc1Cl)Nc1cc(N2CCOCC2)ncn1", "INHIBITION": 30.9}, {"smiles": "CCOc1cccc(C(C(=O)O)N(C)Cc2cc(C)no2)c1", "note": "(configuration not stated)", "INHIBITION": -24.6}, {"smiles": "CC(NC(=O)NCCCN(C)S(C)(=O)=O)c1cccnc1", "note": "(configuration not stated)", "INHIBITION": -9.37}, {"smiles": "CN(CCCNC(=O)c1ccccc1F)CC(F)(F)F", "INHIBITION": 52.3}, {"smiles": "CC(NCCCn1cccn1)c1ccc(N2CCCS2(=O)=O)cc1", "note": "(configuration not stated)", "INHIBITION": 5.58}, {"smiles": "CCSc1ccc(C(=O)N2CCC3(CC2)[C@H](O)C[C@@H]3O)s1", "INHIBITION": 16.7}, {"smiles": "O=C(O)c1cn(-c2ccccn2)c(=O)c2ccccc12", "INHIBITION": -44.2}, {"smiles": "Cc1cc(C)n(-c2ccc(N3CCC4(CC3)OCCO4)nc2)n1", "INHIBITION": -125}, {"smiles": "CCN(CCCc1ccccc1C)S(C)(=O)=O", "INHIBITION": 14.1}, {"smiles": "c1ccc(COCC2CN(Cc3ccsc3)Cc3nccn3C2)nc1", "note": "(configuration not stated)", "INHIBITION": 76.5}, {"smiles": "Cc1cnc(C(=O)N2CCCC(Cn3cc(C4CC4)nn3)C2)cn1", "note": "(configuration not stated)", "INHIBITION": -66.7}, {"smiles": "CN1C(=O)CCCC12CCCN(Cc1cccs1)C2", "note": "(configuration not stated)", "INHIBITION": -2.35}, {"smiles": "O=C(C1CCOCC1)N1C[C@H]2CCC[C@@]2(COCc2ccccn2)C1", "INHIBITION": 53}, {"smiles": "Cc1nc(CCNC(=O)c2cc(C(C)C)nn2C)sc1C", "INHIBITION": 81}, {"smiles": "Cc1ncccc1Oc1nccnc1C1CCN(S(C)(=O)=O)CC1", "INHIBITION": 32.3}, {"smiles": "O=C(NCCN1CCOCC1)c1ccn(-c2ccccc2F)n1", "INHIBITION": -8.91}, {"smiles": "COc1ccc(CN2CCCN(C(=O)C(C)n3ccnc3)CC2)cc1", "note": "(configuration not stated)", "INHIBITION": 18.55}, {"smiles": "COCCNC(=O)c1cc(-n2cccc2)ccc1Cl", "INHIBITION": 22.2}, {"smiles": "c1cc2c(cc1OC[C@@H]1CCCN3CCCC[C@H]13)OCCO2", "INHIBITION": 28.4}, {"smiles": "N#CCCN(CCC#N)C(=O)CN(C1CC1)C1CCc2ccccc21", "note": "(configuration not stated)", "INHIBITION": -40.5}, {"smiles": "CCc1ccc(C(O)CN2CCN(c3cccc(OC)c3)CC2)cc1", "note": "(configuration not stated)", "INHIBITION": 54}, {"smiles": "Cc1nc(CC(=O)N2CCCC2c2nc(-c3ccccc3)no2)cs1", "note": "(configuration not stated)", "INHIBITION": 38.2}, {"smiles": "CC(C)N(Cc1ccc(C#N)cc1)C(=O)NCCNc1ncccn1", "INHIBITION": 55.1}, {"smiles": "Cc1ncnc2c1CCN(CC(=O)N(C)C)CC2", "INHIBITION": 53}, {"smiles": "Cc1ccc(C(=O)N2CCC3(CC2)C(=O)NCCN3C)cc1O", "INHIBITION": 4.64}, {"smiles": "Cc1cc(N2CCC(Cc3cnccn3)C2)ncn1", "note": "(configuration not stated)", "INHIBITION": 2.55}, {"smiles": "Cc1ccc(C(C)NCc2cn(CCC(N)=O)c3ccccc23)cc1C", "note": "(configuration not stated)", "INHIBITION": 27.7}, {"smiles": "COc1ncnc(N)c1CNCCc1ccccc1", "INHIBITION": 75.4}, {"smiles": "COc1c[nH]c(C(=O)N2CCN(c3ccc(Cl)cc3)CC2)cc1=O", "INHIBITION": 13.9}, {"smiles": "Cn1ncc2c(NCC3CCCN3c3cccnn3)ncnc21", "note": "(configuration not stated)", "INHIBITION": 21.5}, {"smiles": "Cn1c(Cn2cccn2)nnc1C1CCN(Cc2ccccc2Cl)CC1", "INHIBITION": -10.9}, {"smiles": "CSCC[C@H](NC(C)=O)c1nc(CCc2ccccc2)n[nH]1", "INHIBITION": -47.9}, {"smiles": "Cc1cnccc1CN1CC[C@@](C)(O)[C@H](Oc2cccc(F)c2)C1", "INHIBITION": 56}, {"smiles": "NCCCC(=O)N1CCC2(CC1)CN(C(=O)c1ccc(Cl)cc1)CCO2", "INHIBITION": 4.35}, {"smiles": "CC(=O)N(Cc1ncc(C)o1)C1CCN(Cc2sc(C)nc2C)C1", "note": "(configuration not stated)", "INHIBITION": -2.19}, {"smiles": "Cc1ccsc1C(=O)NCc1ccnc(C2CCCOC2)n1", "note": "(configuration not stated)", "INHIBITION": 5.1}, {"smiles": "Cn1cc(CN2CCc3onc(COc4cccnc4)c3C2)cn1", "INHIBITION": 7.11}, {"smiles": "Cc1nccn1-c1nccnc1C1CCCN(C)C1", "note": "(configuration not stated)", "INHIBITION": 34.55}, {"smiles": "Cn1cc(-c2nnn3c2COC(CNCc2ccccn2)C3)cn1", "note": "(configuration not stated)", "INHIBITION": 46.3}, {"smiles": "Cc1ccc(CN2C[C@@H]3[C@@H](C(=O)NCC4CC4)CCS(=O)(=O)[C@@H]3C2)cc1", "INHIBITION": -21.1}, {"smiles": "CCc1cnc2c(c1Nc1ccc(OC)cc1)c(=O)n(C)c(=O)n2C", "INHIBITION": -50.5}, {"smiles": "O=C(NC[C@H]1OC[C@@H](NCc2cccs2)[C@@H]1O)N1CCOCC1", "INHIBITION": -0.371}, {"smiles": "Cc1c[nH]nc1C1CCN(C(=O)C2CCC2)CC1", "INHIBITION": -14.2}, {"smiles": "Oc1cc(C2CCNCC2)nc(-c2ccsc2)n1", "INHIBITION": -33.6}, {"smiles": "Cc1ccc(C)c(-n2ncc(C(=O)N(C)CCc3ccccn3)c2N)c1", "INHIBITION": -3.33}, {"smiles": "CCC(=O)N1CCCC(c2nc(N(C)C)ncc2-c2ccc(F)cc2)C1", "note": "(configuration not stated)", "INHIBITION": 73.1}, {"smiles": "CC(C)c1cc(N(C)Cc2noc(C3CCCC3)n2)n2nccc2n1", "INHIBITION": 46.4}, {"smiles": "Cc1nn(C)c(C)c1C1COCCN1C(=O)c1cc(F)ccc1F", "note": "(configuration not stated)", "INHIBITION": -2.19}, {"smiles": "O=C(c1ccc(Cl)cc1)N1CCC(N2CCCOC2=O)CC1", "INHIBITION": 48.2}, {"smiles": "COc1cccc(-c2cc(C3=NC(=CN4CCN(C)CC4)NO3)[nH]n2)c1", "INHIBITION": 33.1}, {"smiles": "COc1ccc2c(c1)OCC(Cc1ccc(N)cn1)C2", "note": "(configuration not stated)", "INHIBITION": -93}, {"smiles": "CN(C)C(=O)c1ccc(C2CCCN2C(=O)c2cccc3c2OCC3)s1", "note": "(configuration not stated)", "INHIBITION": 81.1}, {"smiles": "Fc1ccc(N2CCOC(Cc3cccnc3)C2)cc1", "note": "(configuration not stated)", "INHIBITION": 7.52}, {"smiles": "CCn1cnnc1CNC(=O)N1CCN(Cc2ccsc2)CC1", "INHIBITION": -63.3}, {"smiles": "Cc1[nH]c2ccc(CNc3cc(C(N)=O)ccn3)cc2c1C", "INHIBITION": 16.9}, {"smiles": "CN(CCc1nc(-c2cccc(Cl)c2)no1)CCn1cccn1", "INHIBITION": 12.6}, {"smiles": "CCOC(=O)NCCC(=O)NC(C)(C)c1ccc2c(c1)OCCO2", "INHIBITION": -15.7}, {"smiles": "Cc1cnn(C2CN(Cc3nc(C(C)(C)C)no3)C2)c1", "INHIBITION": 29.4}, {"smiles": "O=C(NCCN1CCOCC1)c1ccn(-c2ccc3ccccn23)n1", "INHIBITION": 47.2}, {"smiles": "Cc1ccc(N2CCC(C(O)c3cccs3)CC2)nn1", "note": "(configuration not stated)", "INHIBITION": 56.3}, {"smiles": "CC(=O)N1CCOCC2(C1)CN(S(C)(=O)=O)CCO2", "note": "(configuration not stated)", "INHIBITION": 18.7}, {"smiles": "CNC(=O)c1cc2c(nc1NCC(C)C)CCN(c1ncccn1)CC2", "INHIBITION": 85.4}, {"smiles": "c1ccc(CCc2n[nH]c(C3CCOC3)n2)cc1", "note": "(configuration not stated)", "INHIBITION": 21.5}, {"smiles": "Cn1cc(C(C)(O)CNc2ccc(Cl)c(C#N)n2)cn1", "note": "(configuration not stated)", "INHIBITION": -10.7}]}]}
